# TRb SRC2 PPI – qHTS for Inhibitors of the Interaction of Thyroid Hormone Receptor and Steroid Receptor Coregulator 2 | Thyroid hormone receptor beta (Homo sapiens), P10828 | TRbeta-SRC2 peptide binding, fluorescence polarization; receptor liganded with 1 µM T3 | Potency, µM (highest dose often 106 µM), without a hit: top-dose activity change, negative = inhibition, usual class: inhibitors | 280,000 compounds, 0.065% hits | AID 1469, 2008;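 also: potency is read from the fitted curve at half-maximal effect; plate controls were bound peptide for no effect and peptide without receptor for full effect; nearly all actives have a fitted effect of over 50% in size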
# Target sequence (P10828 whole entry, looked up): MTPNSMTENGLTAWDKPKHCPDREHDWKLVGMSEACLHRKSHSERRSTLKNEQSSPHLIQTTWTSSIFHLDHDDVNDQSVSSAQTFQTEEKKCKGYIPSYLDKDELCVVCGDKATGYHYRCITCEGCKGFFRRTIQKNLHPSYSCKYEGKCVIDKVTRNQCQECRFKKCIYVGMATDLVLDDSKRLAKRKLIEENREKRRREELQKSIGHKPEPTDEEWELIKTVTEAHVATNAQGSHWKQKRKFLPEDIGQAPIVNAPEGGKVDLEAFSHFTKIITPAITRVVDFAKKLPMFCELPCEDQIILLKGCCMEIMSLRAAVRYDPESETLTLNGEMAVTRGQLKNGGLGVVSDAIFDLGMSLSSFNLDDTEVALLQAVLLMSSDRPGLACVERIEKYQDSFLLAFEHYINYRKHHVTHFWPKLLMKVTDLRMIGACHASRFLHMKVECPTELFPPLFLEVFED
#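 A fluorescence polarization screen tested compounds at multiple concentrations against complex formation between 0.6 uM TRb ligand-binding domain and 20 nM Texas Red SRC2 peptide, with 1 uM T3 present; readout after 5 hr.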
# PNC inhibitor – High Content Assay for Compounds that inhibit the Assembly of the Perinucleolar Compartment. PC3M PTB-GFP, PNC prevalence imaging, 16 h; active compounds read low. activity change (PNC), negative = inhibition, % at 10 µM. 140,000 compounds, 3.1% hits;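 active = readout at or below -70, meaning at least 70% loss of cells showing the perinucleolar compartment, a nuclear body marking cancer cells; inconclusive = readout between -30 and a set limit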;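 also: plate controls were DMSO wells for no effect and camptothecin positive control wells for full effect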
#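 Read-out is percentage of cells bearing a perinucleolar compartment, from automated 20x imaging of fixed, Hoechst-stained PC3M PTB-GFP cells. Cells were seeded 4 h, then exposed 16 h to compound (23 nl of library stock) in duplicate plates.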
# TexasRed fluor – Total Fluorescence Counterscreen for Inhibitors of the Interaction of Thyroid Hormone Receptor and Steroid Receptor Coregulator 2; TRb/SRC2 Texas Red total fluorescence interference; Potency, µM (top dose mostly 106 µM), for the others: at the highest dose fluorescence change, negative = quenching; 280,000 compounds, 0.29% hits; AID 1479, 2009; active = well fitted curve in either direction with a large enough effect; inconclusive = small, poorly fitted or top-dose-only effect; also: potency is read from the fitted curve at half-maximal effect
#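 Human TRb ligand-binding domain at 0.6 uM with 20 nM Texas Red SRC2 peptide in Tris buffer containing 1 uM T3 and 5% DMSO, incubated with compound 5 h at ambient temperature. Total fluorescence (555/632 nm) calculated as parallel + 2 × perpendicular.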
# Tau ThT inhib – qHTS for Inhibitors of Tau Fibril Formation, Thioflavin T Binding. Microtubule-associated protein tau (Homo sapiens), P10636. recombinant tau K18 P301L, heparin-induced fibrillization, ThT fluorescence. Potency, µM (top dose mostly 57.4 µM), for inactives: top-dose activity, negative = inhibition, most hits filed as inhibitors. 270,000 compounds, 2.1% hits. AID 1460, 2008; also: potency is read from the fitted curve at half-maximal effect; nearly all actives have a fitted effect of over 55% in size
# Target sequence (P10636 561-689 P618L limits assumed): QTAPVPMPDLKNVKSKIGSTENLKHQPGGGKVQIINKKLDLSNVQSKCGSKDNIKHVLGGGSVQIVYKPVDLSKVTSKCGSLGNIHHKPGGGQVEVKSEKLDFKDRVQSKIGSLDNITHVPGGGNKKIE
#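 Fibril formation assay: tau K18 P301L at 15 uM with trace Alexa 594 label, heparin inducer 20 uM, pH 7 sodium acetate buffer, 37 C for 6 hr; endpoint ThT signal.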
# Tau fluor counter – Counterscreen qHTS for Inhibitors of Tau Fibril Formation, Fluorescence Polarization; tau K18 P301L Alexa594 fluorescence, heparin fibrillization; 280,000 compounds, 0.93% hits; Potency, µM (titrated, usually from 57.7 µM), for the others: at the highest dose activity change, negative = decrease; also: potency is read from the fitted curve at half-maximal effect; nearly all actives have a fitted effect of over 55% in size
#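 Human tau K18 P301L (15 uM unlabeled, 0.24 uM Alexa 594-labeled) in 100 mM sodium acetate pH 7 with 20 uM heparin, 6 hr at 37 C. ThT 30 uM added, 1 hr ambient; Alexa 594 FP and total fluorescence read at 555/632 nm.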
# Tau FP inhib – qHTS for Inhibitors of Tau Fibril Formation, Fluorescence Polarization; K18 P301L tau heparin fibrillization, Alexa594 FP, 6 h; 280,000 compounds, 0.39% hits; Potency, µM (doses to about 57.7 µM), for the others: at the highest dose activity, negative = inhibition, usual class: inhibitors; also: potency is read from the fitted curve at half-maximal effect; nearly all actives have a fitted effect of over 55% in size
#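 FP of Alexa 594-tau after heparin (20 uM) induction. Substrate: human K18 P301L, 15 uM unlabeled, 0.24 uM labeled. Buffer 100 mM sodium acetate pH 7. 6 hr, 37 C.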
# The depositor's hits bear a star; u = inconclusive; x = no result shown; [ ] = remark or other dose. Compounds with a hit are over-represented: about 4.6% of the library has one in this group of screens. Unless noted, calls follow the shape of the dose curve; as a rule, active = well fitted curve in the direction sought with a large enough effect; inconclusive = small, poorly fitted or top-dose-only effect, or another doubt; inactive = no such curve, though single readings can be large; an effect the other way counts as inactive or inconclusive. Unless noted, % is scaled to controls: 0 for no effect and ±100 for the full control effect.
SMILES,TRb SRC2 PPI,PNC inhibitor,TexasRed fluor,Tau ThT inhib,Tau fluor counter,Tau FP inhib
O=C(Nc1nc2ccc(S(=O)(=O)N3CCCC3)cc2s1)C1CCCCC1,-16.0%,-107.6*,1.0%,-8.0%,-18.0%,-10.6%
O=C(Nc1cccc(S(=O)(=O)N2CCOCC2)c1)c1cn(-c2ccccc2)nc1-c1ccc(F)cc1,3.5%,u,1.7%,-3.7%,-29.7%,u
CCOC(=O)N1CCN(S(=O)(=O)c2ccc(C(=O)NNc3nc4c(C)cccc4s3)cc2)CC1,1.2%,30.6,-1.4%,20µM*,u,u
COc1cc(C(=O)NCCC(=O)N2CCN(C)CC2)cc(OC)c1OC,-0.5%,x,0.1%,-7.5%,-4.5%,-2.5%
Nc1cccc2nsnc12,3.9%,x,1.0%,28.2µM*,-15.7%,u
S=C(NCc1ccc2c(c1)OCO2)Nc1ccc(-c2nc3ccccc3[nH]2)cc1,-2.9%,-13.7,-2.6%,u,12.6µM*[quencher],u
O=C(Nc1ccc2snnc2c1)Nc1cccc2ccccc12,1.2%,u,-4.5%,-0.1%,7.94µM*[quencher],25.1µM*
CCc1cc2c(=O)c(-c3nc4ccccc4n3C)c(C(C)C)oc2c(CN2CCN(C)CC2)c1O,-5.4%,-103.9*,0.7%,-0.9%,2.6%,-4.6%
COc1ccccc1C1CCN(c2cc(O)ccc2[N+](=O)[O-])CC1,-1.6%,x,-3.5%,20µM*,u,u
CCn1c(CSc2nc3ccccc3s2)nnc1SCC(=O)c1ccc(O)cc1O,-0.8%,-28.4,0.2%,-5.5%,-17.3%,-4.1%
COc1ccc(/C=C2\SC(=O)N(CC(=O)Nc3cccnc3)C2=O)cc1OC,5.0%,x,-2.6%,-15.3%,-14.3%,-4.8%
CC(C)=NNc1cc([N+](=O)[O-])cc2c1C(=O)N(C)S2=O (stereo not given),-3.6%,x,1.2%,u,1.5%,-15.6%
Cc1ccc(-n2c3nc(=O)[nH]c(=O)c-3cc3cc([N+](=O)[O-])ccc32)cc1C,-15.8%,-15.9,-4.4%,u,-6.3%,6.7%
O=C(C[n+]1ccccc1)Nc1c(Cl)cc(Cl)cc1Cl,-5.1%,x,-5.7%,17.8µM*,-38.7%,-62.1%
O=[N+]([O-])c1ccc(-c2nc(-c3ccc(F)cc3)c(-c3ccncc3)[nH]2)cc1,0.2%,x,u,14.1µM*,20µM*[quencher],u
C=CCSc1nnc(NC(=O)c2cn(CC)c3nc(C)ccc3c2=O)s1,-4.7%,x,-2.9%,-8.7%,-0.8%,3.3%
Cc1ccc(Cl)cc1NC(=O)N1CCC2(CC1)Oc1ccccc1C(=O)N2Cc1ccccc1F,-5.1%,x,35.5µM*[quencher],-10.7%,-22.8%,-5.0%
COc1cccc2c1C(=O)c1c(O)c3c(c(O)c1C2=O)C[C@](O)(C(C)=O)C[C@H]3O[C@@H]1C[C@H](N)[C@H](O)[C@H](C)O1,12.6µM*,x,14.1µM*[fluorescent],x,x,x
CN(/N=C/c1ccc([N+](=O)[O-])o1)c1ccccc1,-1.9%,x,-6.0%,7.08µM*,u,-11.5%
Cc1ccc(Nc2nnc(-c3cc4c(ccc5ccccc54)oc3=O)s2)cc1,u,x,0.0316µM*[quencher],u,-7.4%,6.8%
COc1ccc(-c2nn(-c3ccc(F)cc3)c3c2cnc2ccc(F)cc23)cc1OC,2.1%,x,0.0%,-1.8%,-3.9%,-7.7%
Cc1ccc(C2=N/C(=C\c3c(C)nn(-c4ccccc4)c3N3CCCC3)C(=O)O2)cc1,-1.2%,42.7,0.6%,12.6µM*,-16.5%,2.4%
COc1ccc(O)c(C2=Nc3ccccc3N=C(c3ccco3)C2)c1,-28.7%,1.6,12.5%,-7.4%,-22.5%,-3.7%
Fc1ccc(Nc2ncnc3c2nc2n3CCCC2)cc1,4.1%,x,7.4%,-5.4%,-6.1%,6.2%
COc1ccc2c(c1)-c1c(sn(-c3ccc(OC)c(OC)c3)c1=S)C(C)(C)N2,-10.6%,3.7,-3.1%,u,u,12.9%
SMILES,TRb SRC2 PPI,PNC inhibitor,TexasRed fluor,Tau ThT inhib,Tau fluor counter,Tau FP inhib
CCOC(=O)C1CCN(C(=O)Nc2ccc3c(c2)nc(C)n3C)CC1,-12.4%,36.7,-3.8%,-18.8%,-7.5%,-6.6%
O=C(N/N=C/c1ccc2c(c1)OCO2)c1ccccn1,-2.8%,105.6,-0.4%,-14.2%,-0.9%,-7.7%
Cc1ccc(CCNC(=O)c2ccc(CNS(=O)(=O)c3ccc(F)cc3)cc2)cc1,-6.9%,x,-6.1%,u,-1.7%,-13.9%
CCOc1ccc2[nH]c(=O)c(CN(Cc3ccco3)C(CC)c3nnnn3Cc3ccccc3)cc2c1 (stereo not given),-6.4%,20.3,0.0%,25.1µM*,-12.1%,u
COc1ccc(Nc2ccnc3ccccc23)cc1,3.0%,u,-7.5%,5.5%,0.0%,-1.2%
COc1ccc(CNC(=O)c2ccc(N3CCOCC3)c([N+](=O)[O-])c2)cc1,-3.4%,x,-1.0%,-12.5%,-2.4%,-1.0%
C=CC1=C(C)C2=Cc3c(C=C)c(C)c4[n]3[Sn+2][n]3c(c(C)c(CCC(=O)O)c3=CC3=NC(=C4)C(C)=C3CCC(=O)O)=CC1=N2,12.6µM*,x,u,u,-12.4%,17.8µM*
Cc1ccc2cccc(Oc3ccc([N+](=O)[O-])cc3[N+](=O)[O-])c2n1,-0.1%,u,-2.1%,-10.1%,-20.7%,-0.2%
Cc1ccc(NC(=O)Nc2ccc3nc(N4CCN(C)CC4)cc(C)c3c2)cc1C,-4.4%,x,-18.1%,8.91µM*,4.47µM*[quencher],3.3%
O=C(O)c1cc(-c2ccc(/C=C3\NC(=O)N(c4ccccc4)C3=O)o2)ccc1Cl,-2.0%,x,-4.4%,u,-25.1%,-16.8%
CCOC(=O)COc1ccc(S(=O)(=O)NCc2cccnc2)cc1,1.2%,-22.8,0.4%,3.2%,-1.7%,4.2%
CC1CCCCC1NC(=O)CSc1nnc(-c2ccccc2)n1N (stereo not given),-14.7%,-121.8*,-0.2%,3.2%,-1.5%,6.9%
CC[n+]1c(/C=C/N(C)c2ccccc2)oc2ccccc21,-3.6%,-1.5,-3.3%,-4.8%,-11.8%,-2.0%
CCOC(=O)CC1=NN(c2ccccc2)C(=O)/C1=C\c1ccc(N(C)C)cc1,8.2%,30.9,-2.4%,25.1µM*,u,9.4%
CN(C)c1ccc(/C=N/NC(=O)c2cc(-c3ccc4c(c3)OCO4)n[nH]2)cc1,-2.4%,x,-3.1%,2.51µM*,u,11.1%
CNc1ncc(C(=O)c2ccc(Cl)cc2)s1,-0.4%,1.4,-3.2%,3.0%,3.5%,1.7%
CC(=O)N1CCN(CCN=CC2=C(O)CC(c3ccco3)CC2=O)CC1 (stereo not given),-6.4%,u,0.5%,-14.9%,-3.6%,-13.0%
